Measurements from PubChem BioAssay (NCI).
This is part of a sample that, as a whole, favours compounds with a hit. Of some 79,000 tested, about 15% had one in any assay. Active and inactive are the calls of the source. Cut-off read from the data, not from the text of the source: active = growth inhibition above about 70%; inactive = the rest.

What was measured:
[1] = NCI Yeast Anticancer Drug Screen. Data for the rad50 strain (AID 155);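 note: 0% = growth of vehicle-only cultures of the same strain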; settings: S. cerevisiae rad50 strain growth inhibition, active compounds read high
How it was run: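 Readout: growth inhibition relative to vehicle-treated cultures. Compound exposure was carried out in a genetically defined yeast strain deficient in DNA damage repair.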

[2] = NCI Yeast Anticancer Drug Screen. Data for the mec2-1 strain (AID 157); settings: S. cerevisiae mec2-1 strain, active compounds read high
How it was run: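 Each compound was tested on mec2-1 yeast, a strain altered in DNA damage repair or cell cycle control. Growth inhibition is reported relative to vehicle.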

[3] = NCI Yeast Anticancer Drug Screen. Data for the sgs1 mgt1 strain (AID 161);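 note: 0% = growth of cultures given vehicle only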; settings: S. cerevisiae sgs1 mgt1 strain, active compounds read high
How it was run: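 Inhibition of yeast growth, normalised to vehicle-treated controls, is reported for a strain bearing genetic alterations in DNA damage repair.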

[4] = NCI Yeast Anticancer Drug Screen. Data for the cln2 rad14 strain (AID 165);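 note: 0% = growth equal to vehicle treated cultures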; settings: S. cerevisiae cln2 rad14 strain, active compounds read high
How it was run: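 Test compounds were added to cln2 rad14 yeast cultures; inhibition of growth was then determined by comparison with vehicle treatment.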

[5] = NCI Yeast Anticancer Drug Screen. Data for the bub3 strain (AID 167); settings: S. cerevisiae bub3 mutant strain, active compounds read high
How it was run: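 Readout: yeast growth inhibition, expressed relative to vehicle-only wells. The test organism is a mutant strain from a panel with lesions in DNA repair or checkpoint genes.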

[6] = NCI Yeast Anticancer Drug Screen. Data for the mlh1 rad18 strain (AID 175); settings: S. cerevisiae mlh1 rad18 strain growth inhibition, active compounds read high
How it was run: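 Inhibition values reflect reduced growth of mutant yeast versus vehicle-treated controls following compound exposure; the mutations affect DNA damage repair.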

[7] = at 5.0 µM (retest, dose inferred, filed as 0.5)
[8] = at 50.0 µM (retest, dose inferred, filed as 5.0)

Measured: growth inhibition

CN1C(=O)C(C2C(=O)N(C)C(=O)N(C)C2=O)C(=O)N(C)C1=O
inactive: [1]; [7] 13% | [1]; [8] -3% | [1]; at 50.0 µM 2.95% | [2]; [7] 2% | [2]; [8] 0% | [2]; at 50.0 µM 0.9% | [3]; [7] 0% | [3]; [8] -11% | [3]; at 50.0 µM 12.2% | [4]; [7] 2% | [4]; [8] 4% | [4]; at 50.0 µM 39.4% | [5]; [7] 0% | [5]; [8] -2% | [5]; at 50.0 µM -2.2% | [6]; [7] 1% | [6]; [8] -2% | [6]; at 50.0 µM 8.55%

CCC(N)(CO)CO
active: [4]; at 50.0 µM 71.5%
inactive: [1]; [7] 7% | [1]; [8] 67% | [1]; at 50.0 µM 3.65% | [2]; [7] 5% | [2]; [8] 8% | [2]; at 50.0 µM 8.3% | [3]; [7] 2% | [3]; [8] 11% | [3]; at 50.0 µM 9.7% | [4]; [7] 5% | [4]; [8] 12% | [5]; [7] 3% | [5]; [8] 14% | [5]; at 50.0 µM 44.1% | [6]; [7] 2% | [6]; [8] 8% | [6]; at 50.0 µM -30.2%

Oc1cc(O)cc(O)c1
inactive: [1]; [7] 10% | [1]; at 50.0 µM 15.7% | [2]; [7] -2% | [2]; [8] 18% | [2]; at 50.0 µM -4.05% | [3]; [7] 0% | [3]; [8] 19% | [3]; at 50.0 µM 12.3% | [4]; [7] 5% | [4]; [8] 17% | [4]; at 50.0 µM 7.85% | [5]; [7] -4% | [5]; [8] 6% | [5]; at 50.0 µM 69% | [6]; [7] -5% | [6]; [8] 16% | [6]; at 50.0 µM 23.3%
active: [1]; [8] 76%

O=C(O)c1cc(-c2ccc3c(c2)Nc2ccccc2S3)nc2ccc(F)cc12
active: [1]; [8] 98% | [1]; at 50.0 µM 99% | [2]; [8] 98% | [2]; at 50.0 µM 99.1% | [3]; [8] 99% | [3]; at 50.0 µM 98.8% | [4]; [8] 97% | [4]; at 50.0 µM 98.7% | [5]; [8] 97% | [5]; at 50.0 µM 98% | [6]; [8] 96% | [6]; at 50.0 µM 98.7%
inactive: [1]; [7] 16% | [2]; [7] -40% | [3]; [7] 12% | [4]; [7] 22% | [5]; [7] 33% | [6]; [7] 18%

Cn1c(=S)c2[nH]c(SCCN3CCCC3)nc2n(C)c1=O
active: [1]; [7] 83% | [1]; [8] 99% | [1]; at 50.0 µM 90.8% | [2]; [7] 70% | [2]; [8] 99% | [3]; [8] 94% | [4]; [8] 79% | [5]; [8] 99% | [6]; [8] 95% | [6]; at 50.0 µM 97.2%
inactive: [2]; at 50.0 µM 61.2% | [3]; [7] 53% | [3]; at 50.0 µM 67.5% | [4]; [7] 28% | [4]; at 50.0 µM 1.75% | [5]; [7] 61% | [5]; at 50.0 µM 68% | [6]; [7] 37%

O=C(O)/C(=C/c1ccccc1)c1ccccc1.[Ag]
inactive: [4]; [7] -14%
active: [1]; [7] 99% | [1]; [8] 99% | [1]; at 50.0 µM 99.4% | [2]; [7] 100% | [2]; [8] 99% | [2]; at 50.0 µM 94.5% | [3]; [7] 100% | [3]; [8] 100% | [3]; at 50.0 µM 99.3% | [4]; [8] 99% | [4]; at 50.0 µM 78.8% | [5]; [7] 100% | [5]; [8] 98% | [5]; at 50.0 µM 93.7% | [6]; [7] 99% | [6]; [8] 99% | [6]; at 50.0 µM 99.4%

Oc1ccccc1C(Sc1nc2ccccc2s1)Sc1nc2ccccc2s1
inactive: [1]; [7] 4% | [2]; [7] 16% | [3]; [7] 19% | [4]; [7] -1% | [5]; [7] -3% | [6]; [7] 3%
active: [1]; [8] 97% | [1]; at 50.0 µM 97.3% | [2]; [8] 97% | [2]; at 50.0 µM 95.8% | [3]; [8] 97% | [3]; at 50.0 µM 97.2% | [4]; [8] 93% | [4]; at 50.0 µM 72% | [5]; [8] 97% | [5]; at 50.0 µM 91% | [6]; [8] 98% | [6]; at 50.0 µM 90%

CC(C)(C)Oc1ccc(CC(NC(=O)OCC2c3ccccc3-c3ccccc32)C(=O)O)cc1 (stereo not given)
inactive: [1]; [7] 9% | [2]; [7] -11% | [3]; [7] -9% | [4]; [7] 33% | [5]; [7] -7% | [6]; [7] -3%
active: [1]; [8] 95% | [1]; at 50.0 µM 90.6% | [2]; [8] 97% | [2]; at 50.0 µM 93.2% | [3]; [8] 98% | [3]; at 50.0 µM 90.5% | [4]; [8] 96% | [4]; at 50.0 µM 91.7% | [5]; [8] 97% | [5]; at 50.0 µM 89.2% | [6]; [8] 96% | [6]; at 50.0 µM 90.3%

CN(C)C[N+](C)(C)Cc1ccc(C[N+](C)(C)C[N+](C)(C)Cc2ccc(CCl)cc2)cc1
active: [1]; at 50.0 µM 83%
inactive: [1]; [7] 0% | [1]; [8] -2% | [2]; [7] -36% | [2]; [8] -1% | [2]; at 50.0 µM 20.4% | [3]; [7] -2% | [3]; [8] -1% | [3]; at 50.0 µM 69.5% | [4]; [7] 0% | [4]; [8] -1% | [4]; at 50.0 µM 45% | [5]; [7] -8% | [5]; [8] -1% | [5]; at 50.0 µM 66.2% | [6]; [7] -2% | [6]; [8] -1% | [6]; at 50.0 µM 52.5%

CCCCCCCCCCCCCCCC(=O)N1CC[N+](C)(CC2=CC3(Cl)C(Cl)=C(Cl)C2(Cl)C3(Cl)Cl)CC1 (stereo not given)
active: [1]; [7] 99% | [1]; [8] 99% | [1]; at 50.0 µM 98.8% | [2]; [7] 99% | [2]; [8] 99% | [2]; at 50.0 µM 99.2% | [3]; [7] 98% | [3]; [8] 99% | [3]; at 50.0 µM 99.2% | [4]; [7] 96% | [4]; [8] 98% | [4]; at 50.0 µM 98.5% | [5]; [7] 99% | [5]; [8] 99% | [5]; at 50.0 µM 98.8% | [6]; [7] 99% | [6]; [8] 99% | [6]; at 50.0 µM 98.7%
